Screening results: PubChem, several laboratories
ADAM10 inh: inhibitors of human ADAM10; O14672; recombinant ADAM10, EDANS/DABCYL FRET peptide cleavage, 3 h; inhibition, % at 7 µM; 370,000 tested, 0.62% active; AID 720582;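 active means inhibition above a per-campaign cutoff equal to the mean of compounds falling between control-based bounds plus 3 SD, cut at about 20% in these data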
ADAM17 inh: ADAM17 inhibition, QFRET primary screen. recombinant ADAM17, EDANS/DABCYL FRET peptide cleavage. P78536. inhibition, % at 6.95 µM. 370,000 tested, 0.83% active. AID 720648;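 active means inhibition above the mean of compounds lying between control limits plus 3 SD, set per campaign, cut at about 8.5% in these data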
FAS TE block: FAS thioesterase (human) inhibition; P49327; recombinant FAS-TE, OMFH fluorogenic substrate, fluorescence endpoint; inhibition, % at 15 µM; 360,000 tested, 0.67% active; AID 602261;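 active means compounds whose normalised, plate-corrected inhibition of enzyme fluorescence in the single-dose primary screen is 50% or more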
aDG glyco up: alpha-DG glycosylation activation. Pro5-aDG cells, alpha-DG glycosylation AlphaScreen (IIH6); 0% Pro5, 100% B10-LARGE cell signal. activation, % at 10 µM. 360,000 tested, 0.22% active. AID 624168;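 active means activation of at least 8% versus controls, or a plate z-score of at least 8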;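 further: Pro5 are CHO cells carrying HIG-tagged alpha-DG that lacks glycosylation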
NR3A LBD binder: modulates the human NR3A ligand-binding domain. NR3A LBD differential scanning fluorimetry, Tm shift; 0% = protein alone, 100% = glycine-bound protein. Tm shift relative to glycine control, % at 25 µM. 340,000 tested, 2.5% active;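 active means melting temperature shift of at least 10% of the positive control shift, at one fixed dose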
ADAM10 confirm: confirmation of inhibitors of human ADAM10. shares compounds with ADAM10 inh. ADAM10 QFRET peptide cleavage, EDANS fluorescence. inhibition, % at 6.95 µM. 2,100 tested, 1% active. AID 743208;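 active means inhibition above about 20% chosen separately for each screening run, limit read from the data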
ADAM17 ctr: ADAM17 inhibition, counter-screen for ADAM10 exosite hits; inhibition, % at 6.95 µM; shares compounds with ADAM10 inh; ADAM17 QFRET peptide cleavage, EDANS fluorescence; 2,100 tested, 0.5% active; AID 743214;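 active means mean triplicate inhibition above the solvent-only control wells' mean plus 3 SD, cut at about 12% in these data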
ADAM10 ctr: inhibits human ADAM10 in ADAM17 exosite counter-screen | shares compounds with ADAM17 inh | recombinant ADAM10, EDANS/DABCYL FRET peptide cleavage, 3 h | inhibition, % at 6.95 µM | 2,900 tested, 47% active;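 active means mean inhibition over the triplicate runs exceeds the activity threshold set in the earlier primary screen, cut at about 20% in these data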
ADAM17 confirm: confirmation of inhibitors of human ADAM17; 2,900 tested, 65% active; inhibition, % at 6.95 µM; recombinant ADAM17, EDANS/DABCYL QFRET peptide cleavage; shares compounds with ADAM17 inh;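 active means mean inhibition across replicates above the hit cutoff set in the primary screen, cut at about 8.5% in these data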
Each line names hits and unclear results; the compound was inactive in the other large screens (follow-up assays come after a bar, where shown); ! = not active in a repeat. Hits are enriched below; roughly 4% of the tested compounds scored in any of these assays.

O=C(NCCc1ccc(Cl)cc1)Nc1ccc(F)cc1	none
COc1ccc(C)cc1NC(=O)C(C)N(c1ccc(C)cc1)S(C)(=O)=O (stereo not given)	none
CCOC(=O)c1c(C)[nH]c(C)c1S(=O)(=O)NCCc1ccc(SC)cc1	none
O=C(NCC1COc2ccccc2O1)c1cccc(S(=O)(=O)N2CCN(c3ccccc3)CC2)c1 (stereo not given)	ADAM10 inh 20.9, ADAM17 inh 9.9 | ADAM10 confirm inactive | ADAM17 ctr inactive | ADAM10 ctr inactive | ADAM17 confirm 12.7
COc1ccc(CN2C(=O)[C@H]3Cc4c([nH]c5ccccc45)C(C)(C)N3C2=O)cc1	ADAM10 inh 22, ADAM17 inh 8.9 | ADAM10 confirm inactive | ADAM17 ctr inactive | ADAM10 ctr 30 | ADAM17 confirm 17
Cc1ccc(NS(=O)(=O)c2cc(C(=O)NCCSc3ccc(C)cc3)ccc2C)cc1	ADAM10 inh 23.2, ADAM17 inh 11.6, NR3A LBD binder 12.5 | ADAM10 confirm inactive | ADAM17 ctr inactive | ADAM10 ctr 37.7 | ADAM17 confirm 20.3
CC(C)N(C(=O)NC(=O)Nc1ccc(S(=O)(=O)N2CCCC2)cc1)S(C)(=O)=O	none
Cc1cccc(OCCNC(=O)c2cccc(Oc3ccc(C(F)(F)F)cc3[N+](=O)[O-])c2)c1	ADAM10 inh 32.3, ADAM17 inh 14.0 | ADAM10 confirm inactive | ADAM17 ctr inactive | ADAM10 ctr 34.1 | ADAM17 confirm 17.7
Cc1ccc2c(c1)S/C(=C\c1cccc[n+]1C)N2CCO	none
COCCN=c1scc(-c2cc(OC)c(OC)c(OC)c2)n1/N=C/c1c(C)[nH]c2ccccc12	ADAM10 inh 26, ADAM17 inh 17 | ADAM10 confirm inactive | ADAM17 ctr inactive | ADAM10 ctr inactive | ADAM17 confirm 17
CC(Nc1ccc2c(c1)OCCO2)C(=O)N1CCc2ccccc21 (stereo not given)	none
CCCCCCCCCCSc1n[nH]c(N)n1	ADAM10 inh 45, ADAM17 inh 19 | ADAM10 confirm inactive | ADAM17 ctr inactive | ADAM10 ctr inactive | ADAM17 confirm 10
CC(C)(C)S(=O)N1Cc2cc(C(=O)NCC(F)(F)F)nc(-c3cccc(-c4cccc(F)c4)c3)c2[C@@H]1CCO (stereo not given in full)	ADAM10 inh 27, ADAM17 inh 15 (no result: NR3A LBD binder) | ADAM10 confirm inactive | ADAM17 ctr inactive | ADAM10 ctr inactive | ADAM17 confirm inactive
Cc1ccc(Oc2cc(NC(=O)CCCn3nc([N+](=O)[O-])cc3C)cc([N+](=O)[O-])c2)cc1	ADAM10 inh 22.7, ADAM17 inh 12.9, NR3A LBD binder 10.2 | ADAM10 confirm inactive | ADAM17 ctr inactive | ADAM10 ctr 31.7 | ADAM17 confirm 17.6
Cc1onc(-c2c(Cl)cccc2Cl)c1C(=O)N[C@@H]1C(=O)N2[C@@H]1SC(C)(C)[C@@H]2C(=O)O	ADAM10 inh 20.5!, ADAM17 inh 9.6! | ADAM10 confirm inactive | ADAM17 ctr inactive | ADAM10 ctr inactive | ADAM17 confirm inactive
ON=C1c2ccccc2-c2ccc(F)cc21	none
CCC/C(O)=C1\C(=O)CC(C)(C)CC1=Nc1ccc(OC)cc1	none
CN(Cc1ccco1)C(=O)CN1C(=O)NC(c2ccccc2)(c2ccccc2)C1=O	none
COc1cc(C(O)c2nc(/C=C/c3ccccc3)cs2)ccc1F (stereo not given)	ADAM10 inh 41.6, ADAM17 inh 16.7 (no result: NR3A LBD binder) | ADAM10 confirm inactive | ADAM17 ctr inactive | ADAM10 ctr 22.1 | ADAM17 confirm 10.5
CN(C)S(=O)(=O)c1ccc(C(=O)Nc2nc(-c3cc4ccccc4o3)cs2)cc1	none
S=C(Nc1ccc(Nc2ccccc2)cc1)NC1CCCCCC1	ADAM10 inh 29.8, ADAM17 inh 10.2 | ADAM10 confirm inactive | ADAM17 ctr inactive | ADAM10 ctr 27.6 | ADAM17 confirm 16.7
CC(C)(C)S(=O)N1Cc2cc(C(=O)NCc3ccc4c(c3)OCO4)nc(-c3cccc(-c4cc5ccccc5o4)c3)c2[C@@H]1CCO (stereo not given in full)	none (no result: NR3A LBD binder)
O=C(COC(=O)c1ccccc1C(=O)OCC(=O)NCCc1c[nH]c2ccccc12)NCCc1c[nH]c2ccccc12	ADAM10 inh 24.8, ADAM17 inh 9.1 | ADAM10 confirm inactive | ADAM17 ctr inactive | ADAM10 ctr 27.6 | ADAM17 confirm 10.9
O=C(NCCC1=CCCCC1)c1ccc2c(c1)N(Cc1ccccc1)C(=O)CS2	ADAM10 inh 27.2, ADAM17 inh 16.9 | ADAM10 confirm inactive | ADAM17 ctr inactive | ADAM10 ctr 25.8 | ADAM17 confirm 13.3
CCO[C@H]1OC(C(=O)Nc2ccccc2)=C[C@@H](c2ccc(C(F)(F)F)cc2)[C@@H]1CCCO	ADAM10 inh 26.5, ADAM17 inh 15.3 | ADAM10 confirm inactive | ADAM17 ctr inactive | ADAM10 ctr 30.0 | ADAM17 confirm 18.1
C=CCN(c1ccccc1OC)S(=O)(=O)c1cccc(C(=O)OCC(=O)c2c[nH]c3ccccc23)c1	ADAM10 inh 23, ADAM17 inh 8.8, NR3A LBD binder 29 | ADAM10 confirm inactive | ADAM17 ctr inactive | ADAM10 ctr 32 | ADAM17 confirm 19
CCN1C(=O)[C@H]2[C@@H](c3ccc(C)cc3)N3C(=O)N(c4cccc(Cl)c4)C(=O)[C@@]3(Cc3ccccc3)[C@H]2C1=O	none
COc1ccc(OCCNC(=O)c2ccccc2OCC(=O)Nc2ccc(NC(C)=O)cc2)cc1	none
O=C(/C=C/c1ccc(S(=O)(=O)N2CCOCC2)cc1)N1CCCCC1	none
CCOC(=O)[C@H]1[C@H]2COc3ccc(Br)cc3[C@@H]2N2C(=O)c3cc(Br)ccc3NC(=O)[C@@]12C	ADAM10 inh 20.3, ADAM17 inh 11.2 | ADAM10 confirm inactive | ADAM17 ctr inactive | ADAM10 ctr inactive | ADAM17 confirm 10.6
CCn1c(Cn2nnc(-c3ccccc3)n2)nnc1SCc1ccc(Cl)c(Cl)c1	ADAM10 inh 25.5, ADAM17 inh 9.1 | ADAM10 confirm inactive | ADAM17 ctr inactive | ADAM10 ctr 31.9 | ADAM17 confirm 18.0
Cc1ccc(N2C(=O)N3[C@H](c4ccc(F)cc4)[C@@H]4C(=O)N(C5CCCCC5)C(=O)[C@@H]4[C@]3(C)C2=O)cc1	none (no result: ADAM10 inh, ADAM17 inh)
CC(=O)Nc1ccc(NC(=O)C(C)OC(=O)COc2ccc(Nc3ccccc3)cc2)cc1 (stereo not given)	none
